About 20 (0.02%) of roughly 110,000 compounds were called active. Another 2% or so got no clear call; they are omitted. Calls come from the whole dose curve; as a rule, active = well fitted activation curve with a large enough effect; inconclusive = small, poorly fitted or top-dose-only effect; inactive = no such curve, though single readings can be large or run the other way. Shown is part of a subset that was picked to be rich in actives.
Assay: qHTS Assay for Compounds that Induce Erasure of Genomic Imprints;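 note: 0% = negative control wells on the plate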
Settings: mouse ES Peg3-LacZ reporter, beta-gal luminescence, 40 h; series mostly up to 10.9 µM; activity change, positive = activation: at the top concentration
Source text: qHTS Assay for Compounds that Induce Erasure of Genomic Imprints NIH Chemical Genomics Center [NCGC] NIH Molecular Libraries Screening Centers Network [MLSCN] Assay Submitter (PI): JEFFRIES, SEAN, NCGC, University of Cambridge NCGC Peg3 Imprinting Assay Overview Genomic imprinting is the epigenetic process whereby genes are expressed in a parent of origin fashion. […] Unlike some forms of epigenetic silencing that can be overcome by overexpression of transcription factors, genomic imprinting stably represses the expression of one allele despite potentially high levels of expression from the other allele. […] During mouse embryonic day 11.5 imprints are erased in PGCs so that sex specific imprints can be reestablished during gametogenesis. Embryonic germ (EG) cells can be derived from developing PGCs at embryonic day 11.5 and these cells often lack genomic imprints. […] Embryonic stem (ES) cells are a cell type similar to EG cells in phenotype and transcriptional profile, yet ES cells maintain genomic imprints. This similarity between ES and EG cells prompted us to use ES cells to look for factors which could induce imprint erasure. To investigate the stability of genomic imprinting, ES cells were derived from mice with an insertion of a LacZ-Neomycin reporter construct in the Peg3 locus. Peg3 is an imprinted locus where gene expression is restricted to the paternal allele. […] Using LacZ expression we are able to monitor the state of the Peg3 imprint. In order to dissect the mechanisms involved in imprint erasure using a forward chemical genetics approach we developed a cell based phenotype assay using an endogenous silence imprinted locus. This assay utilizes maternally inherited Peg3LacZ-Neo ES cells by monitoring the LacZ expression from the normally silent Peg3 allele. To facilitate screening, high-density feeder-free ES cell culture has been optimized so that ES cells can be grown in 1536 for over four days without feeding or washes. The assay uses a luminescence based read out for LacZ activity and is a homogenous assay optimal for HTS.
NCGC Peg3 Imprinting Assay Protocol Summary ES cell lines were derived from blastocysts taken from Peg3LacZ-Neo x129 matings. Lines were sexed and genotyped for the Peg3LacZ-Neo allele. Female cells carrying the reporter allele were used in this study. Cells were derived on a layer of mouse embryonic fibroblasts and passaged multiple times before switching to feeder free culture. Cells were maintained feeder free on gelatin coated dishes in DMEM/F12 media supplemented with 15% FBS, 2mM L-glutamine, 100 units/ml penicillin, 100ug/ml streptomycin, 0.1mM MEM nonessential amino acids, 1mM sodium pyruvate, 0.1% sodium bicarbonate, 0.1mM 2-Mercaptoethanol, and 400 units/ml leukemia inhibitory factor (LIF) at 37C with 5% CO2. The assay was performed in 1536-well format. A single luminescence read was taken at the end of the assay and the data was normalized by plate to internal negative controls. Maximum efficacy and AC50 values were calculated from dose-response data using the standard Hill equation. 1536 well plates were filled with 0.5ul of 0.1% gelatin per well, spun down and incubated for at least 30 min at 37C. The ES cells were then trypsini Peg3 1536-well assay protocol: (1)Plate 0.5ul/well 0.1% gelatin in white tissue culture treated 1536-well plates, spin and incubate at 37C for at least 30 min. (2)Add 5ul/well (300 cells) of ES cell suspension from freshly trypsinized cells and incubate at 37C, 5% CO2 for 40 hours. (3)Add 5ul/well of freshly prepared BetaGlo solution and incubate at room temperature for 5 minutes. (4)Read luminescence on the ViewLux plate reader. Keywords Genomic Imprinting, Germ Cells, Embryonic Stem Cell, DNA Methylation, Peg3, qHTS, NIH roadmap, NCGC

Activity change, positive = activation, inactive:
COc1ccc(NC(=O)CSc2nnc(-c3nnn(-c4ccc(F)cc4)c3C)o2)cc1 -10.1%, CCOC(=O)c1ccc(NC(=O)CC2C(=O)N(c3ccccc3)C(=O)N2Cc2cccs2)cc1 (centres undefined) 7.18%, Cc1ccn2c(Nc3ccc4c(c3)OCCO4)c(-c3ccc(C)s3)nc2c1 -21.3%, CCOC(=O)c1ccc(NC(=O)Cn2c(=O)n(-c3ccc(C)cc3)c(=O)c3c2cnn3C)cc1 -10.8%, CCc1ccc(S(=O)(=O)Nc2cc3c(C(=O)OCc4ccccc4)c(C)oc3c3ccccc23)cc1 -22.6%, O=c1cc(COc2cccc(C(F)(F)F)c2)nc2sc3c(n12)CCCC3 20.1%, Cc1cc(C)cc(NC(=O)CCS(=O)(=O)c2cc3c4c(c2)CCN4C(=O)CC3)c1 -5.47%, Cc1ccccc1C(=O)Nc1sc2c(c1C(=O)N1CCC(C)CC1)CCCC2 -10.6%, CCOc1ccc(CNC(=O)c2cc(=O)[nH]c3ccc(S(=O)(=O)N4CCCCC4)cc23)cc1 -16.4%, COc1ccc(Cn2cc(C(=O)c3ccc(C)cc3)c(=O)c3cc(OC)c(OC)cc32)cc1 -10.5%, Cc1nnc(C)n1-c1ccc(C(=O)Nc2cccc(Br)c2)cc1 -11.1%, O=C(Nc1ccc(F)cc1F)c1cnn(-c2ccc(F)cc2)c1-n1cccc1 4.84%, COC(=O)c1ccccc1NC(=O)c1ccc2c(=O)n3c(nc2c1)CCCCC3 -6.07%, COc1ccc(C(=O)Nc2cccc(C(=O)OCc3cc(=O)n4c5c(sc4n3)CCCC5)c2)cc1 -92.1%, COc1cc(C(=O)Nc2ccc(OCc3cc(=O)n4ccc(C)cc4n3)cc2)cc(OC)c1OC -13.3%, CCc1cccc(NC(=O)CSc2nccn2C)c1 -8.86%, COc1ccc(S(=O)(=O)NCCSc2nnnn2-c2ccccc2)cc1 -6.91%, CCOc1ccc(OCC)c(NC(=O)c2c(C)nn(-c3ccccc3)c2-n2cccc2)c1 -4.23%, Cc1c(Cl)cccc1NC(=O)C(=O)NCCc1csc2nc(-c3ccccc3F)nn12 -1.33%, CC(Sc1oc(-c2ccco2)nc1S(=O)(=O)c1ccc(Br)cc1)c1ccccc1 (centres undefined) -9.57%, Cc1cc(Cl)ccc1OCC(=O)N(Cc1ccc(N(C)C)cc1)C1CCS(=O)(=O)C1 (centres undefined) 10.5%, COc1ccc(Cc2nc3ccc(C(=O)NCc4ccccc4C)cc3o2)cc1 -10.1%, CC(=O)Nc1cc(C(=O)NCc2ccc(F)cc2Cl)ccc1Sc1ccc(Cl)cc1 3.52%, COc1ccc(-c2nc3ccccc3o2)cc1NC(=O)c1cc([N+](=O)[O-])ccc1N1CCOCC1 -12.3%, Cn1c(=O)c2c(nc(SCC(=O)Nc3ccc(F)cc3)n2Cc2ccccc2)n(C)c1=O -8.43%, CC(=O)OC1=C(C(C)=O)N(Cc2ccccc2)S(=O)(=O)c2ccccc21 -8.79%, CCOc1ccccc1NC(=O)Cn1c(=O)n(-c2cccc(C)c2)c(=O)c2c1c1cc(OC)ccc1n2C -9.1%, CCc1nn(CC(=O)NCC(C)c2ccccc2)c(=O)c2cc3occc3n12 (centres undefined) -4.37%, Fc1ccccc1Oc1ncnc2c1oc1ccccc12 13.2%, COc1ccc(OC)c(NC(=O)CN2CCCN(Cc3cc(C)ccc3C)S2(=O)=O)c1 -5.63%, O=C(Nc1c(C(=O)N2CCN(c3ccc(F)cc3)CC2)oc2ccccc12)c1ccco1 14.6%, COc1ccccc1CNCc1ccc(C(=O)O)s1 24.7%, O=C(C1CCC(Cn2c(=O)c3sccc3n(Cc3ccccc3F)c2=O)CC1)N1CCCCC1 (centres undefined) 9.72%, COc1ccc(OC)c(CNC(=O)CN2C(=O)CCn3nc(-c4cn(C)c5ccccc45)cc32)c1 -8.77%, COc1ccccc1CNC(=O)c1ccc(CS(=O)c2ccccc2Cl)o1 (centres undefined) -10.1%, CCN1CCc2nc3sc(C(=O)Nc4ccccc4OC(F)(F)F)c(N)c3cc2C1 -7.94%, COc1cc(OC)cc(-c2nc3nc(C)c(CCC(=O)Nc4ccc(C)cc4)c(C)n3n2)c1 -11.7%, CC1CCC2(CC1)N=C(c1ccccc1)C(=O)N2CC(=O)Nc1ccc(F)c(Cl)c1 (centres undefined) -6.53%, CCOc1ccc(NC(=O)c2cc(S(=O)(=O)N3CCCC3)c[nH]2)cc1 -5.17%, CC1CCN(S(=O)(=O)c2ccc3c(ccn3CCC(=O)NCc3ccc(N(C)C)cc3)c2)CC1 12%, Cc1c(C(=O)NCc2ccccc2Br)oc2ccc3c(c12)C(=O)CC(C)(C)O3 -7.58%, CCc1nn(CC(=O)N2CCN(c3ccc(Cl)cc3)CC2)c(=O)c2cc3occc3n12 13.7%, COc1ccc(CCn2cc3c(c2-c2ccc(Br)cc2)c(=O)n(C)c(=O)n3C)cc1OC -14%, Cc1ccccc1NC(=O)Cn1c(=O)n(CC2CCC(C(=O)NCCc3ccccc3)CC2)c(=O)c2ccccc21 (centres undefined) -6.05%, Cc1ccc2nc(COc3ccccc3NC(=O)Nc3ccc(F)c(Cl)c3)cc(=O)n2c1 -5.98%, CCOC(=O)c1c(N)n(-c2cccc(C)c2C)c2nc3ccccc3nc12 -12.5%, COc1ccc2c(c1)C=C(C(=O)NCc1cc(Br)ccc1OC)CO2 2.77%, COC(=O)c1cnc(N2CCN(c3ccccc3OC)CC2)c2ccccc12 2.25%, COc1ccc(Br)cc1C1CC(=O)Nc2c1c(C)nn2-c1nc(C)cc(C)n1 (centres undefined) -9.77%

Source: PubChem BioAssay AID1948 (National Center for Advancing Translational Sciences (NCATS), 2009)
